These results are taken from PubChem BioAssay (NCATS).

Inconclusive results are not listed. Calls of active or inactive are those of the source. Unless noted, calls follow the shape of the full dose curve. Peptide text beside a SMILES is read from it. * marks the point of attachment. Cbz = O=C(OCc1ccccc1)*

Experiment [1] can be described thus: qHTS for Inhibitors of the Functional Ribonucleoprotein Complex (vRNP) of Lassa (LASV) Arenavirus: LASV Primary Screen - GLuc reporter signal (AID 1347082; calls by dose curve; tested in HEK293 reporter line; also: nearly all actives have a fitted effect of over 60% in size; also: potency is read from the fitted curve at half-maximal effect; as to activity change, negative = inhibition: % is scaled to controls: 0 for no effect and ±100 for the full control effect). As to conditions: LASV minigenome vRNP, Gaussia luciferase reporter; series mostly up to 57.5 µM.
Experiment [2] can be described thus: qHTS for Inhibitors of the Functional Ribonucleoprotein Complex (vRNP) of Lassa (LASV) Arenavirus: Viability assay - alamar blue signal for LASV Primary Screen (AID 1347083; calls by dose curve; tested in HEK293 reporter line; also: nearly all actives have a fitted effect of over 80% in size; also: potency is read from the fitted curve at half-maximal effect). Conditions: cell viability, alamar blue fluorescence (LASV minigenome counter-screen); series mostly up to 57.5 µM. In general terms: qHTS replaces the single test concentration by a dilution series.

Experiment [3] in a line: qHTS for Inhibitors of the Functional Ribonucleoprotein Complex (vRNP) of Lymphocytic Choriomeningitis Arenaviruses (LCMV): Viability assay - alamar blue signal for LCMV Primary Screen (AID 1347085; calls by dose curve; tested in HEK293 reporter line; also: nearly all actives have a fitted effect of over 80% in size; also: potency is read from the fitted curve at half-maximal effect). Conditions: alamar blue viability counter-screen, LCMV vRNP screen cells; series mostly up to 57.5 µM.
For experiment [4], the target named is Nucleoprotein (Lymphocytic choriomeningitis virus (strain Armstrong)) (UniProt P09992). In words: qHTS for Inhibitors of the Functional Ribonucleoprotein Complex (vRNP) of Lymphocytic Choriomeningitis Arenaviruses (LCMV): LCMV Primary Screen - GLuc reporter signal (AID 1347086). Also: nearly all actives have a fitted effect of over 70% in size. Also: potency is read from the fitted curve at half-maximal effect. As to activity change, negative = inhibition: % is scaled to controls: 0 for no effect and ±100 for the full control effect. As to conditions: LCMV minigenome vRNP cell assay, Gaussia luciferase reporter; series mostly up to 57.5 µM.
Nucleoprotein (Lymphocytic choriomeningitis virus (strain Armstrong)), sequence (P09992 whole entry, looked up): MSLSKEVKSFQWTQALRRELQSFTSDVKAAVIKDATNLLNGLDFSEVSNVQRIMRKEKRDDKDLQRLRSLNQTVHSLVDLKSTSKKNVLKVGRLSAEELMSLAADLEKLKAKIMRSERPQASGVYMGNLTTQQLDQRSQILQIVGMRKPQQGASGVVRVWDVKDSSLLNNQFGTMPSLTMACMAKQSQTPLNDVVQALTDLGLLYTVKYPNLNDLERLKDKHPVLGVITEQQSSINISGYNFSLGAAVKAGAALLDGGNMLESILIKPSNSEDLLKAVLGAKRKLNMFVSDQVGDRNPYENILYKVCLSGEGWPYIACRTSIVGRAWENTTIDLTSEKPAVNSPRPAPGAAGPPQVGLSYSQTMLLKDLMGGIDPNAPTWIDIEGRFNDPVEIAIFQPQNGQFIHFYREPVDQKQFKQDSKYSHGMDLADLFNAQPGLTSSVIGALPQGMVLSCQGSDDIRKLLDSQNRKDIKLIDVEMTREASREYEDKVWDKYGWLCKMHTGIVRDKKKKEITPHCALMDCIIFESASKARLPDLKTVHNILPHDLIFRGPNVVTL

Experiment [5] can be described thus: Cytotoxicity counterscreen for inhibitors of SARS-CoV-2 cell entry (AID 1645845). Also: nearly all actives have a fitted effect of over 50% in size. Also: potency is read from the fitted curve at half-maximal effect. Conditions: cell viability (SARS-CoV-2 entry assay cells); series mostly up to 57.1 µM. A digest of the protocol:
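48 h compound treatment (after 1 h preincubation), HEK293-ACE2 cells, 37 C/5% CO2; ATP luminescence endpoint; normalized to cell wells and media blanks.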

The nature of experiment [6]: Primary qHTS to identify inhibitors of SARS-CoV-2 cell entry (AID 1645846). Also: nearly all actives have a fitted effect of over 45% in size. As to conditions: SARS-CoV-2 pseudovirus cell entry assay, luminescence; activity change, negative = inhibition: at 57.1 µM (top of the series) unless noted; series mostly up to 57.1 µM. Put shortly: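 Luminescence readout (Bright-Glo luciferase) 48 h after pseudoparticle addition. HEK293-ACE2 cells, 1500/well; compound pre-incubation 1 h; Normalized to spike PP and bald PP.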

On to `Cc1ccc(C(C)(O)c2nc3ccccc3s2)c(C)c1` (centres undefined), for which the Potency result in experiment [1], in experiment [2], in experiment [3], in experiment [4] and in experiment [5] was “inactive” throughout.
Take `CC1CCC(C(=O)N(c2cc(C#CC(C)(C)C)sc2C(=O)O)C2CCC(O)CC2)CC1` (centres undefined): the Potency result in experiment [1], in experiment [2], in experiment [3], in experiment [4] and in experiment [5] was “inactive” throughout.
On to `CC(C)(F)C[C@H](N[C@@H](c1ccc(-c2ccc(S(C)(=O)=O)cc2)cc1)C(F)(F)F)C(=O)NC1(C#N)CC1`, for which the Potency result in experiment [1], in experiment [2], in experiment [3], in experiment [4] and in experiment [5] was “inactive” throughout.
For the compound `CCOC(=O)C=C[C@H](C[C@@H]1CCNC1=O)NC(=O)[C@@H](CC(=O)[C@@H](NC(=O)c1cc(C)on1)C(C)C)Cc1ccc(F)cc1`, the Potency result in experiment [1], in experiment [2], in experiment [3], in experiment [4] and in experiment [5] was “inactive” in each case.
Consider `CC(NCCc1ccc(O)cc1)C(O)c1ccc(O)cc1` (centres undefined), for which the Potency entry in experiment [1], in experiment [2], in experiment [3], in experiment [4] and in experiment [5] was “inactive” in each case. In addition, the activity change, negative = inhibition in experiment [6] was -5.33%.
Turning to `C[C@H]1COC2=C1C(=O)C(=O)c1c2ccc2c1CCCC2(C)C`, the Potency entry in experiment [1], in experiment [2], in experiment [3], in experiment [4] and in experiment [5] was “inactive” each time. Further, in experiment [6], the activity change, negative = inhibition was -2.76%.
As for `CC(C)(O)CCc1ccc(OCc2cc(-c3cccc(OC(F)F)c3)c3ncccc3c2)cc1`, the Potency entry in experiment [1], in experiment [2], in experiment [3], in experiment [4] and in experiment [5] was “inactive” in each case. Besides, the activity change, negative = inhibition in experiment [6] is -16.6%.
In the case of `O=C(NCc1ccncc1)C12C[C@H]3C[C@@H](C1)CC(c1ccc(Cl)cc1)(C3)C2`, the Potency entry in experiment [1], in experiment [2], in experiment [3], in experiment [4] and in experiment [5] was “inactive” throughout.
For `CC(C)C[C@@H](C=O)NC(=O)[C@H](CC(C)C)NC(=O)[C@H](CC(C)C)NC(=O)OCc1ccccc1` (Cbz-Leu-Leu-Leu-aldehyde), the Potency in experiment [1] was 1.93 µM (active); in experiment [2], 4.32 µM (active); in experiment [3] it was 5.44 µM (active); in experiment [4] it was 3.43 µM (active); in experiment [5], 1.12 µM (active). In experiment [6], the activity change, negative = inhibition is -96.8%.
On to `O=C(NC[C@H](O)CO)c1ccncc1Nc1ccc(I)cc1F`, for which the Potency entry in experiment [1], in experiment [2], in experiment [3], in experiment [4], in experiment [5] and in experiment [6] was “inactive” each time.
Regarding `CC[C@H](C)n1cc(C)c2c(C(=O)NCc3c(C)cc(C)[nH]c3=O)cc(-c3ccc(N4CCNCC4)nc3)cc21`, the Potency entry in experiment [1], in experiment [2], in experiment [3], in experiment [4] and in experiment [5] was “inactive” each time.
For the compound `O=C(O)C1=CC(O)C(O)[C@H](O)C1` (some centres undefined), the Potency entry in experiment [1], in experiment [2], in experiment [3], in experiment [4] and in experiment [5] was “inactive” throughout. In experiment [6], the activity change, negative = inhibition was -8.99%.
Consider `C=C[C@@H]1CN2CCC1C[C@H]2[C@H](O)c1ccnc2ccc(OC)cc12` (some centres undefined), for which the Potency result in experiment [1], in experiment [2], in experiment [3], in experiment [4] and in experiment [5] was “inactive” each time.
With `O=C(c1ccc(C(=O)N2CCC(N3CCCC3)CC2)c(Nc2ccccc2)c1)N1CCC(N2CCCC2)CC1`, the Potency entry in experiment [1], in experiment [2], in experiment [3], in experiment [4] and in experiment [5] was “inactive” in each case. In addition, the activity change, negative = inhibition in experiment [6] was -24.6%.
Turning to `O=C(O)CCCCC(CCSCc1ccccc1)SCc1ccccc1` (centres undefined), the Potency result in experiment [1], in experiment [2], in experiment [3], in experiment [4] and in experiment [5] was “inactive” each time. Besides, in experiment [6], the activity change, negative = inhibition is -0.966%.
Regarding `C=Cc1c(C)c2cc3nc(cc4[nH]c(cc5nc(cc1[nH]2)C(C)=C5CCC(=O)O)c(CCC(=O)OC)c4C)[C@@]1(C)C3=CC=C(C(=O)OC)[C@H]1C(=O)OC`, the Potency in experiment [1] is 1.72 µM (active); in experiment [2], 0.344 µM (active); in experiment [3], 0.172 µM (active); in experiment [4] it was 0.217 µM (active). Further, the Potency result in experiment [5] and in experiment [6] was “inactive” throughout.
Take `Cc1ccc2c(c1)C(=O)[C@]1(O)CCN(c3ccccc3)C1=N2`: the Potency entry in experiment [1], in experiment [2], in experiment [3], in experiment [4] and in experiment [5] was “inactive” throughout. The activity change, negative = inhibition in experiment [6] was -18.4%.
As to `O=S(=O)(O)c1ccc2cc(N=Nc3cc(S(=O)(=O)O)c4cccnc4c3O)ccc2c1`, the Potency entry in experiment [1], in experiment [2], in experiment [3], in experiment [4], in experiment [5] and in experiment [6] was “inactive” each time.
Take `Cc1cncc2cccc(S(=O)(=O)N3CCCN(C(=O)CN)C[C@@H]3C)c12`: the Potency entry in experiment [1], in experiment [2], in experiment [3], in experiment [4] and in experiment [5] was “inactive” throughout. In addition, the activity change, negative = inhibition in experiment [6] is -30.7%.
Consider `CCCCCCCCCCCC(CC1OC(=O)C1CCCCCC)OC(=O)C(CC(C)C)NC=O` (centres undefined), for which the Potency entry in experiment [1], in experiment [2], in experiment [3], in experiment [4] and in experiment [5] was “inactive” throughout. Besides, the activity change, negative = inhibition in experiment [6] stood at 0.438%.
As to `CC(=O)OC1C(C)OC(Oc2c(-c3ccc(O)cc3)oc3cc(O)cc(O)c3c2=O)C(O)C1OC(C)=O` (centres undefined), the Potency result in experiment [1], in experiment [2], in experiment [3], in experiment [4], in experiment [5] and in experiment [6] was “inactive” throughout.
`c1cc(-c2sc(-c3ccncc3)c(-c3ccncc3)c2-c2ccncc2)ccn1`: the Potency entry in experiment [1], in experiment [2], in experiment [3], in experiment [4], in experiment [5] and in experiment [6] was “inactive” throughout.
Take `C[C@H](CCC(=O)O)[C@H]1CCC2C3C[C@H](O)[C@@H]4C[C@H](O)CC[C@]4(C)C3CC[C@@]21C` (some centres undefined): the Potency result in experiment [1], in experiment [2], in experiment [3], in experiment [4] and in experiment [5] was “inactive” each time. Besides, in experiment [6], the activity change, negative = inhibition was -10.6%.
In the case of `Cn1c(=O)c(-c2c(Cl)cccc2Cl)cc2cnc(Nc3cccc(C(=O)O)c3)nc21`, the Potency entry in experiment [1], in experiment [2], in experiment [3], in experiment [4], in experiment [5] and in experiment [6] was “inactive” each time.
With `C=C1c2cccc(O)c2C(O)=C2C(=O)[C@@]3(O)C(O)=C(C(N)=O)C(=O)[C@@H](N(C)C)[C@@H]3[C@@H](O)[C@H]12`, the Potency entry in experiment [1], in experiment [2], in experiment [3], in experiment [4] and in experiment [5] was “inactive” throughout. For the same compound, in experiment [6], the activity change, negative = inhibition was -17.4%.
For the compound `C[Se]CCC(N)C(=O)O` (centres undefined), the Potency entry in experiment [1], in experiment [2], in experiment [3], in experiment [4] and in experiment [5] was “inactive” throughout. Further, the activity change, negative = inhibition in experiment [6] is -2.1% [at 114 µM].
